24 molecules from PubChem BioAssay can be followed below.

The source made the active and inactive calls.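 The calls were made as follows: active = viability loss from added drug above about 55%, and viability with drug at most 40%, in both replicates (limit read from the data, passing the limit was not always enough); inconclusive = both conditions met in only one replicate; inactive = neither replicate meets both conditions.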

This assay is described as follows: MRP1 drug-resistance reversers in H69AR cells – cell-based, doxorubicin co-treatment, pilot screen (AID 601). The settings on record: H69AR cells + 2 uM doxorubicin, CellTiter-Glo, 72 h; at 10 µM; stronger effect = higher value.
Take `CC(=O)Nc1ccc(NS(=O)(=O)c2ccc(Cl)c(C(=O)O)c2)cc1`: the differential viability (reversal) was 9.96% (inactive).
In the case of `CC(=O)CCc1ccc(OCCCCn2cncn2)cc1`, the differential viability (reversal) is 3.28% (inactive).
With `CCCC(=O)Nc1ccc(NC(=O)c2ccccc2OC)cn1` the figure was 5.96% (inactive); with `CCOC(=O)c1[nH]c(C)c(C(=O)Nc2ccccc2F)c1C`, -51% (inactive).
In the case of `COc1ccccc1C(=O)N1CCN(CCc2ccccc2)CC1` it was 3.95% (inactive).
For the molecule `CCN1CCN(c2c(Cl)cccc2NC(=O)c2ccc3c(c2)OCCO3)CC1`, the differential viability (reversal) was 1.33% (inactive).
In the case of `COc1ccccc1NS(=O)(=O)c1ccc(OC)c(OC)c1`, the differential viability (reversal) is -3.15% (inactive).
On to `CN(C(=O)c1ccc(S(=O)(=O)NC2CCCC2)cc1)C1CCCCC1`, for which the differential viability (reversal) is 9.82% (inactive).
`C/C(N)=C(/C#N)C(=O)COC(=O)c1cc(S(=O)(=O)N2CCCCC2)ccc1C`: the differential viability (reversal) is 0.98% (inactive).
In the case of `CC(=O)Nc1ccc(-c2cc3ccccc3o2)cc1` it was 12% (inactive); in that of `CCN(CC)S(=O)(=O)c1ccc2oc(C(=O)O)c(C)c2c1`, 10.4% (inactive); in that of `CCn1c(=O)cc(SCC(=O)Nc2ccc3c(c2)OCO3)c2ccccc21`, 3.51% (inactive).
With `CN(C(=O)c1ccncc1)C1CC(C)(C)N(O)C(C)(C)C1` the figure was -1.93% (inactive).
In the case of `CCCC(=O)Nc1ccccc1NC(=O)CN(C)S(=O)(=O)c1ccc(C)cc1` it was 9.23% (inactive); in that of `Cn1c(=O)cc(OCC(=O)NCCCN2CCN(Cc3ccccc3)CC2)c2ccccc21`, 17.9% (inactive).
On to `CCNC(=O)C1CC(=O)N(Cc2ccc3c(c2)OCO3)C(=Nc2ccc(OCC)cc2)S1` (centres undefined), for which the differential viability (reversal) is 2.95% (inactive).
With `Cc1cc(-c2ccccc2)nc2cc(C(N)=O)nn12` the figure was 8.83% (inactive); with `Cc1ccc(C)c(-n2c(Cc3cc(=O)[nH]c(=O)[nH]3)nnc2SCC(=O)NCc2ccco2)c1`, 13.3% (inactive).
`Cn1c(C(=O)NCCC2=CCCCC2)cc2c(=O)n3ccccc3nc21`: the differential viability (reversal) was 15.7% (inactive).
With `O=C1CCC(c2ccccc2)N1C(=O)c1cccnc1` (centres undefined) the figure was 8.63% (inactive).
Take `Cc1ccc(-n2nnnc2SCC(=O)N2CCc3ccccc3C2)cc1`: the differential viability (reversal) is -8.77% (inactive).
In the case of `COC(=O)c1oc2ccc(OC)cc2c1N` it was 13.9% (inactive); in that of `O=C(C1CCC(CNS(=O)(=O)c2cccc3cccnc23)CC1)N1CCCC1` (centres undefined), 3.37% (inactive); in that of `FC(F)(F)C(F)(F)C(F)(F)c1nnc2ccc(N3CCOCC3)nn12`, -0.265% (inactive).
